# Results taken from PubChem BioAssay AID590 (National Center for Advancing Translational Sciences (NCATS), 2007).
# Out of some 59,000 compounds screened, about 6,500 (11%) were called active. About 15% were inconclusive and are not listed. No stated cut-off is given here; in the data, active means max dye-equivalent concentration above about 10 nM; inconclusive means mostly about 1.1 nM to 9.6 nM; inactive means weaker than that. For the sample, actives were picked, then their nearest neighbours and some compounds at random.
# Test: qHTS Assay for Spectroscopic Profiling in A350 Spectral Region
# Conditions: Compound autofluorescence, 340/450 nm, Alexa 350 dye-equivalents; active compounds read high
# Description: NIH Molecular Libraries Screening Centers Network [MLSCN]
# NIH Chemical Genomics Center [NCGC]
# Occasionally, the artifactual effect may originate from the compounds own spectral or other biophysical properties which generally tend to track its assay concentration. Pre-screening/profiling the library with respect to the compounds spectral properties should help one exclude false positives early on. While the most informative fluorescent profiling data set is obtained by performing a full excitation and emission scan of each well by using a monochromator-based plate reader, such an approach is practical only on a very limited scale as scanning each well requires long time. An alternative approach, applied here, is to perform plate reader scans using selected excitation and emission wavelength pairs to generate a multidimensional relational database that correlates compound concentration and the respective relative fluorescence intensity at a given wavelength set. A standard curve of Alexa 350 (A 350) present on each plate as six-point concentration series, was used to compute a normalized fluorescence response, termed dye-equivalent concentration, for each compound at each concentration.
# NCGC Assay Protocol Summary:
# 100 mM Tris buffer, pH 8.0
# The wells in columns 1 through 4 of a Kalypsys polypropylene 1536-well compound plate were filled with standard solutions of fluorophore corresponding to the spectral region of interest. Solutions of A 350 were placed in the following wells: I1, J1: 3 mM, I2, J2: 300 uM, I3, J3: 30 uM, I4, J4: zero (DMSO), K1, L1: 3 uM, K2, L2: […], K3, L3: 300 nM, K4, L4: zero (DMSO).
# Six uL of buffer were dispensed to 1536-well Greiner black plates. Compounds and dye standards (23 nL) were transferred via Kalypsys PinTool. The plates were incubated for 15 min at room temperature, and then read on ViewLux (Perkin-Elmer) High-throughput CCD imager using 340 nm and 450 nm excitation and emission filter set.
# Keywords: NIH Roadmap, MLSCN, MLI, MLSMR, qHTS, NCGC, A350, A-350, Fluorescent Profiling.
row,SMILES,max dye-equivalent concentration
1,COCc1nc2ccccc2n1Cc1ccccc1Br,inactive
2,CCCCCOC(=O)C1=C(C)Nc2nnnn2C1c1ccc(OC)c(OC)c1OC (stereo not given),inactive
3,CCC(=O)NC(=Nc1nc2ccccc2s1)NC(=O)CC,190 nM (active)
4,Cc1ccc(S(=O)(=O)N2CCN(Cc3cccc(C)c3O)CC2)cc1,inactive
5,Cc1cc(Cl)c(S(=O)(=O)NCC2CCCO2)cc1OCC(N)=O (stereo not given),inactive
6,Cc1cc(C)cc(NC(=O)N2CCC(NC(=O)c3ccc(F)cc3)CC2)c1,inactive
7,CCn1c(=N)c(S(=O)(=O)c2ccc(F)cc2)cc2c(=O)n3ccccc3nc21,780 nM (active)
8,COc1ccc(CCNC(=O)CSc2nc(C)nc3c2oc2ccccc23)cc1OC,inactive
9,CCOc1cccc(NC(=O)CC#N)c1,inactive
10,CNC(=O)n1ccc(C(=O)N2CCCCC2)n1,inactive
11,COc1ccc(Oc2ncc3nc(-c4ccc(F)cc4)c(=O)n(C)c3n2)cc1,inactive
12,Cc1cccc2cc(CN(Cc3ccc4c(c3)OCO4)Cc3nnnn3C3CCCC3)c(=O)[nH]c12,inactive
13,O=C1CN(C(=O)COC(=O)C2CC(=O)N(Cc3ccco3)C2)c2ccccc2N1 (stereo not given),inactive
14,Cc1cc(C(=O)COC(=O)c2cccs2)c(C)n1-c1c(C)n(C)n(-c2ccccc2)c1=O,inactive
15,CCC(Oc1ccccc1)C(=O)NCc1cccnc1 (stereo not given),inactive
16,O=C(COc1ccc2c3c(c(=O)oc2c1)CCC3)NC1CCCCC1,82 nM (active)
17,CCCCOc1ccc(C(C)(O)CCN2CCOCC2)cc1 (stereo not given),inactive
18,CCOc1cccc(/C(O)=C2/C(=O)C(=O)N(CCOC)C2c2ccncc2)c1 (stereo not given),inactive
19,CCn1cc(C(=O)NCc2ccc(OC)cc2OC)c(=O)c2ccc(C)nc21,inactive
20,Cc1cc(=O)oc(C)c1C(=O)Nc1cnc2ccccc2c1,12 nM (active)
21,CCCc1cc(=O)[nH]c(SCc2ccc(C#N)cc2)n1,inactive
22,N#CC1=C(N)Oc2n[nH]c(CSc3ccccc3)c2C12C(=O)Nc1ccccc12 (stereo not given),inactive

row,SMILES,max dye-equivalent concentration
1,COc1ccc(-c2noc(CN(C)S(=O)(=O)c3ccc(C)cc3)n2)cc1,inactive
2,COc1cc(C(=O)Nc2nccs2)cc(OC)c1OC,inactive
3,COc1ccc2c(c1OC)C(=O)OC2c1c(O)nc(SC)n(-c2ccccc2)c1=O (stereo not given),inactive
4,Oc1c(CN2CCOCC2)ccc(CN2CCOCC2)c1O,inactive
5,CC1(C)CC(=O)NC=C(c2ccccc2)C1,inactive
6,CCCn1c(C(O)c2cc(OC)ccc2OC)nc2ccccc21 (stereo not given),inactive
7,C=C(C)Cn1c(SCC(=O)NCc2ccco2)nc2sc3c(c2c1=O)CCC3,inactive
8,Cc1nc(N2CCCC2C(=O)O)c2oc3ccccc3c2n1 (stereo not given),inactive
9,COc1ccc(-c2csc(N3CCN(Cc4ccc5c(c4)OCO5)CC3)n2)cc1,inactive
10,CCN(CC)S(=O)(=O)c1cccc(C(=O)Nc2cc(C)nn2-c2nc(C)cc(C)n2)c1,inactive
11,c1ccc(-c2cc(-c3nnc4sc(-c5ccccn5)nn34)[nH]n2)cc1,inactive
12,O=c1[nH]c(-c2ccccc2)c(-c2ccccc2)[nH]1,14 nM (active)
13,O=C(Nc1cc(C(F)(F)F)ccc1Cl)c1cc(C2CC2)on1,inactive
14,CC1CCCCN1CC(=O)NCc1ccc2c(c1)OCO2 (stereo not given),50 nM (active)
15,COc1ccccc1-c1nnc(SCC(=O)Nc2ccccc2)o1,inactive
16,O=S(=O)(CCc1nc2ccccc2o1)c1ccc(Cl)cc1,inactive
17,Cc1noc(C)c1C(=O)Nc1ccccn1,inactive
18,CCNCc1cc2cc(C)ccc2[nH]c1=O,53 nM (active)
19,c1ccc2[nH]c(NCCN3CCOCC3)nc2c1,inactive
20,CCNC(=O)c1c(O)c2cccc3c2n(c1=O)CC3,22 nM (active)
21,CCOc1ccccc1C1C(C(=O)OC)=CN(C)C=C1C(=O)OC,13000 nM (active)
22,COc1cccc(Nc2ncc3ncc(=O)n(C4CC4)c3n2)c1,inactive

row,SMILES,max dye-equivalent concentration
1,O=C(CCCN1C(=O)C2C3C=CC(C3)C2C1=O)N1CCN(c2ccccc2)CC1 (stereo not given),inactive
2,C[C@@H]1C[C@H]2[C@@H]3C[C@H](F)C4=CC(=O)C=C[C@@]4(C)[C@]3(F)[C@H](O)C[C@]2(C)[C@@]1(O)C(=O)CO,inactive
3,CN1c2ccccc2-c2nc3ccccc3n2C1c1ccco1 (stereo not given),3400 nM (active)
4,CCOc1ccc(NS(=O)(=O)c2ccc(OCC(=O)NCCCOC)cc2)cc1,inactive
5,COc1cc(Cl)c(C)cc1NC(=O)CSc1nnc(-c2cccnc2)n1Cc1ccco1,inactive
6,CCCCC[C@H](O)CCCC(=O)O,inactive
7,CC1(C)C2CCC1(C)C(OC(=O)CCn1ccnc1)C2 (stereo not given),inactive
8,O=C1c2oc3ccc(Br)cc3c(=O)c2C(c2cccc(F)c2)N1CCO (stereo not given),inactive
9,COC(=O)c1ccc(C2CC(=O)Nc3cc(OC)c(OC)cc32)cc1 (stereo not given),inactive
10,O=c1c(-c2ccc(F)cc2)nc2cnc(N3CCOCC3)nc2n1-c1ccccc1,29 nM (active)
11,O=C(Nc1ccc(F)cc1)c1cccnc1N1CCOCC1,inactive
12,O=C(CSc1nc2ccccc2o1)N1CCN(c2ccccc2)CC1,inactive
13,CCOC(=O)c1c(CN2CCOCC2)n(-c2ccccc2)c2ccc(O)cc12,inactive
14,Nc1nc(N)c2[nH]c(CNc3ccc(C(=O)O)cc3)nc2n1,inactive
15,COc1ccccc1NC(=O)C1=C(C)Nc2nnnn2C1c1cccc(Br)c1 (stereo not given),inactive
16,CCOC(=O)c1[nH]c2ccc(C)cc2c1N=C(C)N(C)C,29 nM (active)
17,CCc1ccc2oc(-c3ccc(N)cc3)nc2c1,140 nM (active)
18,Cc1c(C)c2c(c(C)c1O)CC[C@@](C)(CN1CCN(c3cc(N4CCCC4)nc(N4CCCC4)n3)CC1)O2,11 nM (active)
19,COCCOC(=O)C1=C(C)Nc2nc(C)nn2C1c1ccccc1 (stereo not given),inactive
20,Cc1cc(C)c2c(c1)cc(C)c1nnc(SCC(=O)Nc3cc(C)on3)n12,inactive
21,CC(C)C(c1nnnn1C1CCCC1)N1CCN(c2ccccc2F)CC1 (stereo not given),inactive
22,CN1CCN(Cc2nc3c(c(=O)n(C)c(=O)n3C)n2Cc2cccc3ccccc23)CC1,inactive

row,SMILES,max dye-equivalent concentration
1,CCC(=O)c1ccc(OCC(O)CN2CC(C)OC(C)C2)cc1 (stereo not given),inactive
2,CN1CCN(CC(O)COCc2ccc3c(c2)OCO3)CC1 (stereo not given),inactive
3,CCOC(=O)c1cc(-c2nnc(-c3cc(OC)c(OC)c(OC)c3)o2)c(C)nc1C,18 nM (active)
4,N#Cc1ccc(CN2CCCC3(CCN(C(=O)c4ccco4)CC3)C2)cc1,inactive
5,Cc1ccccc1N1CCN(S(=O)(=O)C[C@@]23CC[C@H](C[C@H]2NC(=O)[C@@H](N)CCS(C)(=O)=O)C3(C)C)CC1,inactive
6,CN1CCC2(CC1)NC(=O)NC2=O,inactive
7,O=C(CC1OC(=O)c2ccccc21)NC1CCCCC1 (stereo not given),inactive
8,CCOc1cccc(NC(=O)C2CCCN(S(=O)(=O)c3ccc(OC)cc3)C2)c1 (stereo not given),inactive
9,NS(=O)(=O)c1cc2c(cc1Cl)NC(C(Cl)Cl)NS2(=O)=O (stereo not given),7200 nM (active)
10,Cc1ccc(S(=O)(=O)N2CCN(C(=O)CCC(=O)NC3CCCc4ccccc43)CC2)cc1 (stereo not given),inactive
11,CCn1cc(C(=O)N2CCN(Cc3ccc4c(c3)OCO4)CC2)c2cc(OC)c(OC)cc2c1=O,inactive
12,CC(C)c1nc2oc3c(N4CCN(C)CC4)ncnc3c2c2c1CCC2,inactive
13,CCOc1cc(N2CCOCC2)c(OCC)cc1NC(=O)COc1cccc2cccnc12,19 nM (active)
14,O=C(CCCN1C(=O)CCC1=O)Nc1ccc(Cl)c(C(F)(F)F)c1,inactive
15,Cn1c(=O)c2c(ncn2CC(=O)N2CCN(c3ccccc3)CC2)n(C)c1=O,inactive
16,CCOC(=O)c1c(-n2cnnn2)sc(C)c1C,inactive
17,COc1ccc2nc(N3CCCC(O)C3)c(C#N)cc2c1 (stereo not given),130 nM (active)
18,COC(=O)c1sc(NC(=O)c2csc3c2CCCC3)nc1C,inactive
19,O=C(NCCc1ccc2c(c1)OCCO2)c1cc2ccccc2o1,inactive
20,Cc1cc(C)nc(N(C#N)CC(=O)Nc2ccccc2)n1,inactive
21,Cc1cc(NC(=O)CCC(=O)N(c2ccccc2)C(C(=O)NC2CCCC2)c2ccncc2)no1 (stereo not given),inactive
22,N#Cc1cccc(-c2nc3cnc(N4CCNCC4)nc3n(C3CC3)c2=O)c1,350 nM (active)

row,SMILES,max dye-equivalent concentration
1,Cc1ccnc(NC(=O)c2ccc(NC(=O)c3ccco3)cc2)c1,inactive
2,C[N+](C)(CCCCCC[N+](C)(C)CCCN1C(=O)c2cccc3cccc(c23)C1=O)CCCN1C(=O)c2cccc3cccc(c23)C1=O,260 nM (active)
3,Cc1cc(C)c2c(c1)c(C)cc1nnc(SCC(=O)NCc3ccco3)n12,inactive
4,Cc1c(C(=O)OCc2cc(=O)n3cc(Br)ccc3n2)oc2ccccc12,inactive
5,Cn1nc(-c2ccc(N3CCOCC3)c(NC(=O)c3ccccc3)c2)c2ccccc2c1=O,inactive
6,CSc1nc(N)c(C#N)c(-c2ccccc2Cl)c1C#N,inactive
7,Oc1cc2c(cc1O)CN(C(=S)NCCc1ccc(Cl)cc1)CCC2,inactive
8,CCCS(=O)(=O)N1CCC(C(=O)NCCc2ccc(OC)c(OC)c2)CC1,inactive
9,Cc1nc(Nc2ccc3c(c2)OCCO3)c2nnn(Cc3ccccc3Cl)c2n1,980 nM (active)
10,O=C(NCc1ccccn1)Nc1ccc(F)cc1,inactive
11,O=C(Nc1cccc(NC(=O)N2CCN(c3ccccc3)CC2)c1)N1CCN(c2ccccc2)CC1,inactive
12,COC(=O)c1cc(Cl)c(NC(=O)c2ccco2)cc1OC,inactive
13,CCCCNc1nc2ccccc2nc1NS(=O)(=O)c1cccs1,61 nM (active)
14,C[N+]1(CCN=C=NC2CCCCC2)CCOCC1,inactive
15,Cc1ccc(S(=O)(=O)N2CCC(C(=O)N[C@@H](C)C(=O)NCc3ccccc3)CC2)cc1,inactive
16,Cn1c(=O)c2c(nc(NCCc3ccccc3)n2Cc2ccccc2)n(C)c1=O,inactive
17,COc1cccc(NC(=O)C2CCCN2C(=O)OCc2ccccc2)c1 (stereo not given),inactive
18,CCN(CC)c1ccc(C(=O)OCC(=O)c2ccco2)cc1,inactive
19,COc1ccc(OC)c([C@H](O)CNC(=O)CN)c1,inactive
20,CCN1C(=O)/C(=C2\SC(N3CCCCC3)=NC2=O)c2ccccc21,17 nM (active)
21,COc1ccc(-c2cc(C(F)(F)F)nc(SCCC(=O)NCc3ccco3)n2)cc1,inactive
22,O=C(NCc1ccc2c(c1)OCO2)c1ccc2c(c1)C(=O)N(CC1CCCO1)C2=O (stereo not given),inactive
